Experimental data reported in PubChem BioAssay (NCATS).
Where “and” joins values, the source holds several entries; their conditions need not be identical. Identical values can stand only once. A number with no mark means an inactive call. Results filed as inconclusive are left out. Calls of active or inactive are those of the source. Unless noted, the call rests on the fitted dose curve; in most records, active means well fitted cell-killing curve with a large enough effect; inconclusive means small, poorly fitted or top-dose-only effect, or effect the other way; inactive means flat fitted curve, though single readings scatter.

What was measured:
[1] = qHTS assay for cell viability of the p53RE-bla HCT-116 cell line (AID 743292); further: nearly all actives have a fitted effect of over 55% in size; further: potency means the concentration at half of the fitted maximal effect
In short: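 ATP-based luminescence, 16 h compound exposure at 37 C, p53RE-bla HCT-116 cells at 4,000/well.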

[2] = molecular target: Nuclear receptor subfamily 1 group I member 2 (Rattus norvegicus) (UniProt Q9R1A7); test: qHTS assay for small molecule activators of the rat pregnane X receptor (rPXR) signaling pathway (AID 651751; call rule not given here; further: 0% is about no effect); details: rPXR reporter cells, luciferase (One-Glo), 24 h
Nuclear receptor subfamily 1 group I member 2 (Rattus norvegicus), sequence (Q9R1A7 whole entry, looked up): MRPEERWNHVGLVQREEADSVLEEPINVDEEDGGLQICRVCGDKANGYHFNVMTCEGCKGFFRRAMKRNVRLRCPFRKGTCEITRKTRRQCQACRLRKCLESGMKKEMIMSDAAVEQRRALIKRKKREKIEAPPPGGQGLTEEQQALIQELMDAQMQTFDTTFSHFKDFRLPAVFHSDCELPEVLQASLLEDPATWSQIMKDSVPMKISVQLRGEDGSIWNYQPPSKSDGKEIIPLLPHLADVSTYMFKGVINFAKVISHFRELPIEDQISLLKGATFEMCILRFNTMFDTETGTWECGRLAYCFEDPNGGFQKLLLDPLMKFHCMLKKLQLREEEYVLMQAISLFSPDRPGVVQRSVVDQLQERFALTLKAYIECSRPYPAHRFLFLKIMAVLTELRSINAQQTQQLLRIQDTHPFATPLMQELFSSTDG

[3] = qHTS assay for small molecule activators of the human pregnane X receptor (PXR) signaling pathway (AID 720659; call rule not given here; further: 0% is about no effect)
[4] = qHTS assay for cell viability of HEK293 cells (AID 743288); details: ATP luminescence (CellTiter-Glo), 18 h, active compounds read low; further: on the % scale 0 is the no-effect control and ±100 the full control effect; nearly all actives have a fitted effect of over 50% in size
In short: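 Environmental chemicals tested in qHTS format against parental HEK293 cells; 18 h treatment, 37 C; read-out ATP luminescence (CellTiter-Glo), 30 min RT development.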

Row | Structure (SMILES) | Potency [1] | max response [2] | outcome [3] | max response [4]
1 | CC(C)(O)CCC(C)(C)O | inactive | 3.24% | inactive | –
2 | Nc1cccc2c(=O)[nH][nH]c(=O)c12 | inactive | – | – | 0.895%
3 | C[C@@H]1CC2(OC3C[C@@]4(C)C5=CC[C@H]6C(C)(C)C(O[C@@H]7OC[C@@H](O)[C@H](O)[C@H]7O)CC[C@@]67C[C@@]57CC[C@]4(C)C31)OC(O)C1(C)OC21 (stereo not given in full) | inactive | – | inactive | -9.95%
4 | C=CCCCCCCC=C | inactive | – | – | 3%
5 | COc1ccc(N=[N+]([O-])c2ccc(OC)cc2)cc1 | inactive | – | – | -5.78%
6 | CCN(C(=O)N(CC)c1ccccc1)c1ccccc1 | inactive | -2.68% | – | -19.1%
7 | OC/C(Br)=C(\Br)CO | inactive | 0.247% | inactive | –
8 | O=C(O)c1ccccc1[N+](=O)[O-] | inactive | 0.256% | inactive | –
9 | N#CC1(O)CCCCC1 | inactive | 2.59% | – | 1.77%
10 | CCN(CC)c1cccc(O)c1 | inactive | 3.46% | – | -2.87%
11 | Nc1cccc(C(F)(F)F)c1 | inactive | -1.26% and 1.53% | – | -2.53% and -9.98%
12 | OC(CCl)CCl | inactive | 0.333% | inactive | –
13 | O=C(O)CN(CC(=O)O)CC(=O)O | inactive | – | inactive | 8.87% and -10.3% and 10.6%
14 | CCNc1cc(O)ccc1C | inactive | -2.12% | – | 2.21%
15 | N#CCc1ccccc1[N+](=O)[O-] | inactive | 8.31% | – | -6.51%
16 | BrC/C=C/CBr | inactive | -0.603% | – | -11%
17 | COc1ccc(N)c(OC)c1 | inactive | – | – | 1.67%
18 | Cc1ccc2cccnc2c1 | inactive | -2.67% | – | 6.13%

Row | Structure (SMILES) | Potency [1] | max response [2] | outcome [3] | max response [4]
19 | CC(C=O)Cc1ccc(C(C)(C)C)cc1 (stereo not given) | inactive | 2.84% and 3.47% | inactive | –
20 | O=Cc1c(Cl)cccc1Cl | inactive | 8% | – | –
21 | CC1=C(/C=C/C(C)=C/C=C/C(C)=C\C=O)C(C)(C)CCC1 | 44.7 µM (active) | – | – | -22%
22 | Nc1cccc(S(=O)(=O)O)c1 | inactive | 7.17% | – | –
23 | S=C([S-])NCCNC(=S)[S-].[Zn+2] | inactive | -5.53% and -7.82% and -4.11% | – | 1.36% and -44.1% and -10.7%
24 | Cc1cc(C2(c3cc(C)c(O)cc3C)OS(=O)(=O)c3ccccc32)c(C)cc1O | inactive | -3.33% | – | -2.41%
25 | CC(C)(C)c1ccc(OCC2CO2)cc1 (stereo not given) | inactive | – | – | 3.48%
26 | Cc1ccc2nc(-c3ccc(N)cc3)sc2c1S(=O)(=O)O | inactive | – | – | -7.88%
27 | CCC(C)O (stereo not given) | inactive | – | – | 5.18%
28 | OCCO | inactive | – | – | -10.8%
29 | O=C(O)c1ccc(CO)o1 | inactive | – | inactive | 11.8%
30 | Cc1ccc2c(c1[N+](=O)[O-])C(=O)c1ccccc1C2=O | inactive | 5.79% | – | –
31 | CCOc1ccc(NC(C)=O)cc1N | inactive | 9.33% | inactive | –
32 | CCOc1cc(OCC)c(C(C)=O)cc1OCC | inactive | – | – | 0.327%
33 | C=C(C)C1CC=C(C)C(OC(C)=O)C1 (stereo not given) | inactive | – | inactive | 1.89%
34 | Clc1cc(Cl)cc(Cl)c1 | inactive | – | inactive | -3.91%
35 | CSCCC=O | inactive | 4.33% | – | 1.22%
36 | CC#N | inactive | – | inactive | -9.36%
